Measured values from PubChem BioAssay (Tox21).
“And” between values parts separate entries of the source, which are not always exact repeats. Identical values can stand only once. Inconclusive results are not listed. The source holds several records for some structures; these can differ, active in one and inactive in another. The source made the active and inactive calls. Unless noted, calls come from the whole dose curve; as a rule, active = well fitted curve in the direction sought with a large enough effect in the repeat runs; inconclusive = weak or mixed curves; inactive = no such curve, though single readings can be large; an effect the other way counts as inactive or inconclusive.

Experiments:
[1] = biological target: Thyrotropin receptor (Homo sapiens) (UniProt P16473); test: qHTS assay to identify small molecule agonists of the thyroid stimulating hormone receptor (TSHR) signaling pathway (AID 1224843; calls by dose curve; note: nearly all actives have a fitted effect of over 45% in size; note: potency is the fitted concentration of half-maximal effect)
In short: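 Cell line HEK293 with TSHR; density 800/well. Exposure 30 min RT. Readout HTRF cAMP (cAMP-d2/anti-cAMP-cryptate), 1 h RT before reading.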

[2] = qHTS assay to identify small molecule agonists of the hypoxia (HIF-1) signaling pathway - cell viability counter screen (AID 1224844; calls by dose curve; note: nearly all actives have a fitted effect of over 50% in size; note: potency is the fitted concentration of half-maximal effect)
In short: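 HRE-bla ME-180 cells, 2,000/well in 0.5% dialyzed FBS medium, treated 17 h at 37C with compounds. Viability read in the same wells as the bla reporter, by CellTiter-Glo luminescence after 30 min at room temperature.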

[3] = qHTS assay to identify small molecule agonists of H2AX (AID 1224845; active = well fitted activation curve with a large enough effect in the signal ratio in the repeat runs, not every such curve was filed as active; the % refers to the signal ratio)
In short: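 Wild-type CHO-K1 cells plated overnight, then exposed 3 hr at 37C to compounds at 15 concentrations (0.76% DMSO). Lysed, then HTRF anti-pH2AX(S139)-cryptate/anti-H2AX-d2 detection after 24 hr at room temperature; emissions 665 and 620 nm.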

[4] = qHTS assay to identify small molecule agonists of the hypoxia (HIF-1) signaling pathway (AID 1224846; active = well fitted activation curve with a large enough effect in the signal ratio in the repeat runs, not every such curve was filed as active; the % refers to the signal ratio)
In short: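 HRE-bla ME-180 beta-lactamase reporter cells in medium with 0.5% dialyzed FBS, pre-incubated 5 h then exposed to compounds 17 h at 37C, 5% CO2; reporter induction read with CCF4-AM FRET substrate.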

[5] = qHTS assay to identify small molecule agonists of H2AX - cell viability counter screen (AID 1224847; calls by dose curve; note: nearly all actives have a fitted effect of over 30% in size; note: potency is the fitted concentration of half-maximal effect)
In short: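 We seed wild-type CHO-K1 cells overnight, treat them for 3 hr at 37C with compounds in 15-concentration series, and quantify remaining viability by CellTiter-Glo luminescence.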

[6] = qHTS assay to identify small molecule antagonists of the estrogen related receptor (ERR) signaling pathway from Tox21 library (AID 1224848); note: nearly all actives have a fitted effect of over 50% in size; note: potency is the fitted concentration of half-maximal effect
In short: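 Screening used an ERR reporter line supplied by NTP, exposed for 18 h at 37 C to library compounds delivered in DMSO. Signal was luciferase luminescence developed with ONE-Glo at room temperature for 30 min.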

[7] = qHTS assay to identify small molecule agonists of the estrogen related receptor (ERR) signaling pathway from Tox21 library (AID 1224849; calls by dose curve; note: nearly all actives have a fitted effect of over 15% in size); details: ERR reporter cell line, ONE-Glo luciferase, 18 h
In short: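 ERR reporter cells (NTP line) pre-incubated 6 hours at 37 C, then exposed to compounds for 18 hours at 37 C. ONE-Glo luciferase luminescence was read after 30 minutes at room temperature.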

[8] = qHTS RealTime-Glo MT Cell Viability Assay in HepG2 cells - 24 hour (AID 1224867); note: nearly all actives have a fitted effect of over 50% in size; note: potency is the fitted concentration of half-maximal effect
In short: (§1)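 qHTS, HepG2, 600 cells/well, RealTime-Glo (NanoLuc + prosubstrate) added with cells; 5 h preincubation; DMSO compound addition; 37 C; luminescence at 0/8/16/24/32/40 h.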

[9] = qHTS RealTime-Glo MT Cell Viability Assay in HEK293 cells - 32 hour (AID 1224868); note: nearly all actives have a fitted effect of over 50% in size; note: potency is the fitted concentration of half-maximal effect
In short: (§2)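 Assay medium contained NanoLuc luciferase plus cell-permeant prosubstrate, added with HEK293 cells at 600 cells/well. After 5 h at 37 C/5% CO2 compounds were added; plates stayed at 37 C for 40 h with serial luminescence reads.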

[10] = A CellTox Green Cytotoxicity Assay to monitor cytotoxicity in HEK293 cells - 0 hour (AID 1224869); note: nearly all actives have a fitted effect of over 50% in size; note: potency is the fitted concentration of half-maximal effect
In short: (§3)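 HEK293 cells, 600/well, were preincubated 5 hours and then exposed to compounds at 37 C for up to 40 hours. A cell-impermeant cyanine dye staining dead-cell DNA was read by fluorescence at 0, 8, 16, 24, 32 and 40 h time points.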

[11] = qHTS RealTime-Glo MT Cell Viability Assay in HepG2 cells - 40 hour (AID 1224870); note: nearly all actives have a fitted effect of over 50% in size; note: potency is the fitted concentration of half-maximal effect
In short: (§4)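 HepG2 cells mixed with RealTime-Glo MT reagents (NanoLuc plus cell-permeant prosubstrate) were seeded at 600 cells/well, incubated 5 h at 37 C/5% CO2, then pinned with compounds in DMSO; nonlytic luminescence tracked viability during 40 h treatment.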

[12] = A CellTox Green Cytotoxicity Assay to monitor cytotoxicity in HEK293 cells - 40 hour (AID 1224871); note: nearly all actives have a fitted effect of over 45% in size; note: potency is the fitted concentration of half-maximal effect
In short: as §3

[13] = qHTS RealTime-Glo MT Cell Viability Assay in HEK293 cells - 16 hour (AID 1224872); note: nearly all actives have a fitted effect of over 50% in size; note: potency is the fitted concentration of half-maximal effect
In short: as §2

[14] = qHTS RealTime-Glo MT Cell Viability Assay in HepG2 cells - 8 hour (AID 1224873); note: nearly all actives have a fitted effect of over 55% in size; note: potency is the fitted concentration of half-maximal effect
In short: as §4

[15] = qHTS RealTime-Glo MT Cell Viability Assay in HEK293 cells - 40 hour (AID 1224874); details: RealTime-Glo luminescence; max response: stronger effect = lower value; note: nearly all actives have a fitted effect of over 50% in size; note: potency is the fitted concentration of half-maximal effect
In short: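 600 cells/well were plated with the nonlytic NanoLuc/prosubstrate reagent, pre-incubated 5 h, then given 23 nL of compound in DMSO. Incubation at 37 C for 40 h, with luminescence from viable-cell-reduced substrate read repeatedly from 0 h.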

[16] = A CellTox Green Cytotoxicity Assay to monitor cytotoxicity in HepG2 cells - 16 hour (AID 1224876); note: nearly all actives have a fitted effect of over 45% in size; note: potency is the fitted concentration of half-maximal effect
In short: (§5)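 HepG2 cells, 600/well, preincubated 5 h with CellTox Green dye, then exposed to Tox21 compounds in DMSO at 37 C for up to 40 h. Dead-cell DNA fluorescence read at the indicated time point.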

[17] = qHTS RealTime-Glo MT Cell Viability Assay in HepG2 cells - 32 hour (AID 1224877); note: nearly all actives have a fitted effect of over 55% in size; note: potency is the fitted concentration of half-maximal effect
In short: as §1

[18] = A CellTox Green Cytotoxicity Assay to monitor cytotoxicity in HepG2 cells - 24 hour (AID 1224878); note: nearly all actives have a fitted effect of over 45% in size; note: potency is the fitted concentration of half-maximal effect
In short: as §5

[19] = A CellTox Green Cytotoxicity Assay to monitor cytotoxicity in HepG2 cells - 40 hour (AID 1224879); note: nearly all actives have a fitted effect of over 40% in size; note: potency is the fitted concentration of half-maximal effect
In short: as §5

[20] = A CellTox Green Cytotoxicity Assay to monitor cytotoxicity in HEK293 cells - 24 hour (AID 1224875); note: nearly all actives have a fitted effect of over 45% in size; note: potency is the fitted concentration of half-maximal effect
In short: as §3
% is set by controls: 0 for no effect and ±100 for the full control effect.

Thyrotropin receptor (Homo sapiens), sequence (P16473 whole entry, looked up): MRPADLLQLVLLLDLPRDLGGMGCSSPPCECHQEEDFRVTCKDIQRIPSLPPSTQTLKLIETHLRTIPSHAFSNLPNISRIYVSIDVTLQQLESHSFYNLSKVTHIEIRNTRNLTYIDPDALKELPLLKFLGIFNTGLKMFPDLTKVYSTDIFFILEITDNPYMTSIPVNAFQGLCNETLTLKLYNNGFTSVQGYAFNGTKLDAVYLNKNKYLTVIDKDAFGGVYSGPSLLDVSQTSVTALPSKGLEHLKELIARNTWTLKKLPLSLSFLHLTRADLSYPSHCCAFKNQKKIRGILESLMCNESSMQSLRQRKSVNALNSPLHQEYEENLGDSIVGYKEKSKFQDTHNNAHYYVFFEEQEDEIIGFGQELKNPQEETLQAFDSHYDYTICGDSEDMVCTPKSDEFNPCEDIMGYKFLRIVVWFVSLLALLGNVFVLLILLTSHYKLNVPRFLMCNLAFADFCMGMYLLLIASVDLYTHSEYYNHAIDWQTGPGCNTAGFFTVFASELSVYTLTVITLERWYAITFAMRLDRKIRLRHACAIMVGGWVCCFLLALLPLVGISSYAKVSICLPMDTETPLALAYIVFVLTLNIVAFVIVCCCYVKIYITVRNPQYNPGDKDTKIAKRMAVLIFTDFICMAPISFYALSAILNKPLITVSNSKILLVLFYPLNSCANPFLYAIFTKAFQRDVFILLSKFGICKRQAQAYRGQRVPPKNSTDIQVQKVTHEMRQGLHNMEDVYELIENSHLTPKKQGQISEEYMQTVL

O=Cc1ccco1
active: Potency [12] 21.1 µM
inactive: Potency [1] | Potency [2] | Potency [3] | outcome [4] | Potency [5] | Potency [6] | activity change, positive = activation ([7]; at 92.4 µM (top of the series)) 0.408% and 7.35% | Potency [8] | Potency [9] | Potency [10] | Potency [11] | Potency [13] | Potency [14] | max response [15] -0.5% | Potency [16] | Potency [17] | Potency [18] | Potency [19]

N#Cc1cc(Br)c(O)c(Br)c1
inactive: Potency [1] | Potency [2] | Potency [3] | outcome [4] | activity change, positive = activation ([7]; at 92.4 µM (top of the series)) -51.5% and -34.9% | Potency [8] | Potency [9] | Potency [10] | Potency [12] | Potency [13] | Potency [14] | max response [15] -28.3% and -19.4% | Potency [20] | Potency [17] | Potency [18] | Potency [19]
active: Potency [6] 48.5 µM and 37.1 µM

CC(C)N(C(=O)SCC(Cl)=C(Cl)Cl)C(C)C
inactive: Potency [2] | outcome [4] | Potency [5] | Potency [8] | Potency [9] | Potency [10] | Potency [11] | Potency [12] | Potency [13] | Potency [14] | max response [15] -12% and 19.1% | Potency [20] | Potency [16] | Potency [17] | Potency [18] | Potency [19]
active: Potency [1] 30.2 µM and 15.4 µM

CCCCCCOC(=O)c1ccccc1C(=O)OCCCCCC
inactive: Potency [1] | Potency [2] | outcome [4] | Potency [5] | Potency [8] | Potency [9] | Potency [10] | Potency [11] | Potency [12] | Potency [13] | Potency [14] | max response [15] -22.3% | Potency [20] | Potency [17] | Potency [18] | Potency [19]

NC(=S)Nc1ccccc1
49.8 µM (active) and inactive: Potency [10] | Potency [12] | Potency [16] | Potency [18]
inactive: Potency [1] | Potency [2] | outcome [4] | Potency [5] | Potency [8] | Potency [11] | Potency [13] | Potency [14] | max response [15] -2.05% | Potency [17]
active: Potency [15] 4.98 µM
5.59 µM (active) and inactive: Potency [9]
55.9 µM (active) and inactive: Potency [19]

Cc1ccc(N)c(N)c1
inactive: Potency [1] | Potency [2] | Potency [3] | outcome [4] | Potency [5] | Potency [8] | Potency [10] | Potency [11] | Potency [12] | Potency [14] | Potency [20] | Potency [16] | Potency [17] | Potency [18] | Potency [19]

CCCCCCCCC(=O)NCc1ccc(O)c(OC)c1
inactive: Potency [1] | Potency [2] | Potency [3] | Potency [5] | Potency [8] | Potency [9] | Potency [10] | Potency [11] | Potency [12] | Potency [13] | Potency [14] | max response [15] 8.1% and -1.04% | Potency [20] | Potency [17] | Potency [18] | Potency [19]

CCOCN(C(=O)CCl)c1c(C)cccc1CC
8.15 µM (active) and inactive: Potency [1]
active: Potency [2] 51.9 µM | Potency [6] 23 µM and 27.3 µM
inactive: outcome [4] | Potency [5] | activity change, positive = activation ([7]; at 92.4 µM (top of the series)) -61% and -71.1% | Potency [8] | Potency [9] | Potency [10] | Potency [11] | Potency [12] | Potency [13] | Potency [14] | max response [15] -23.6% and -0.0681% | Potency [20] | Potency [16] | Potency [17] | Potency [18] | Potency [19]

S=C1NCCN1
1.69 µM (active) and inactive: Potency [1]
inactive: Potency [2] | outcome [4] | Potency [5] | Potency [8] | Potency [9] | Potency [10] | Potency [11] | Potency [12] | Potency [13] | Potency [14] | max response [15] 5.45% and 5.82% | Potency [20] | Potency [17] | Potency [18] | Potency [19]

CN(C)C(=O)Nc1ccc(Cl)cc1
inactive: Potency [1] | Potency [2] | Potency [3] | outcome [4] | Potency [5] | Potency [8] | Potency [9] | Potency [10] | Potency [12] | Potency [13] | Potency [14] | max response [15] -3.64% and -10.5% | Potency [20] | Potency [16] | Potency [17] | Potency [18] | Potency [19]

NNC(N)=S
inactive: Potency [1] | Potency [2] | outcome [4] | Potency [5] | activity change, positive = activation ([7]; at 92.4 µM (top of the series)) -76.7% and -56.6% | Potency [8] | Potency [9] | Potency [10] | Potency [12] | Potency [13] | Potency [14] | max response [15] 1.23% and 8.52% | Potency [20] | Potency [16] | Potency [17] | Potency [18] | Potency [19]
active: Potency [6] 16 µM and 61.1 µM

c1ccc(NNc2ccccc2)cc1
inactive: Potency [1] | Potency [2] | outcome [4] | Potency [5] | Potency [6] | activity change, positive = activation ([7]; at 92.4 µM (top of the series)) 2.54% and 6.77% | Potency [8] | Potency [9] | Potency [10] | Potency [11] | Potency [13] | Potency [14] | max response [15] -4.96% and -2.46% | Potency [16] | Potency [17] | Potency [18] | Potency [19]
active: Potency [12] 24.5 µM | Potency [20] 24.5 µM

C=C(C)[C@H]1Cc2c(ccc3c2O[C@@H]2COc4cc(OC)c(OC)cc4[C@@H]2C3=O)O1
24.5 µM (active) and inactive: Potency [14]
active: Potency [1] 24.7 µM and 17.2 µM and 26.6 µM | Potency [5] 0.091 µM | Potency [6] 39.1 nM and 9.7 nM and 10.6 nM | Potency [8] 27.9 µM and 27.5 µM | Potency [9] 55.7 nM and 11 nM and 47.7 nM | Potency [11] 44.2 µM and 27.5 µM | Potency [13] 88.2 nM and 15.5 nM and 107 nM | Potency [15] 55.7 nM and 11 nM and 47.7 nM | Potency [17] 44.2 µM and 27.5 µM | Potency [18] 49.6 µM and 38.9 µM | Potency [19] 24.9 µM and 24.5 µM
inactive: Potency [2] | outcome [4] | activity change, positive = activation ([7]; at 42.5 µM (top of the series)) -51.1% | activity change, positive = activation ([7]; at 92.4 µM (top of the series)) -64.6% and -64.1% | Potency [10] | Potency [12] | Potency [20] | Potency [16]
